Measured values published in PubChem BioAssay (NCI).
About 83,000 compounds went through this panel and 20% of them were active in at least one assay; those are over-represented in the sample as a whole.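 Cells were grown in 96-well plates and exposed to the test compound at a single concentration for 48 hours; results are reported as percent growth, with values below 10 considered active.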 Values without a mark were called inactive. Calls of active or inactive are those of the source.

Assays:
Test in all cases: NCI-60 one-dose screen, 48 h (100 = growth as untreated, 0 = no growth, -100 = all killed)
Conditions in all cases: 10 µM unless noted
SK-MEL-2 melanoma = tested on: SK-MEL-2 melanoma
EKVX NSCLC = tested on: EKVX NSCLC
SN12C renal = tested on: SN12C renal
UO-31 renal = tested on: UO-31 renal
TK-10 renal = tested on: TK-10 renal
ACHN renal = tested on: ACHN renal
CAKI-1 renal = tested on: CAKI-1 renal
A498 renal = tested on: A498 renal
CCRF-CEM leukemia = tested on: CCRF-CEM leukemia
MOLT-4 leukemia = tested on: MOLT-4 leukemia

SMILES	growth (SK-MEL-2 melanoma)	growth (EKVX NSCLC)	growth (SN12C renal)	growth (UO-31 renal)	growth (TK-10 renal)	growth (ACHN renal)	growth (CAKI-1 renal)	growth (A498 renal)	growth (CCRF-CEM leukemia)	growth (MOLT-4 leukemia)
O=C(O)c1cn(C2CC2)c2cc(N3CCN(C(=O)N/N=C/c4ccccc4)CC3)c(F)cc2c1=O	98.7%	101%	112%	74%	96.5%	101%	93.3%	109%	96.9%	85.4%
CCCCn1sc(=O)n(Cc2ccc(CNC(=O)OCc3ccc4c(Br)cc(Br)c(O)c4n3)cc2)c1=O	45.6%	103%	29.5%	42.7%	74.8%	33.6%	22.4%	-7.85% (active)	18.1%	14.6%
C=CCOC(=O)C1=C(C)NC(=O)NC1c1c(Cl)n(C)c2ccccc12 (centres undefined)	112%	98.2%	96.9%	80.9%	102%	99.7%	94.3%		-49.5% (active)	98.5%
Cc1ccc(C)n1/C=C/n1c(C)ccc1C	109%	85.9%	118%	93.6%	93.5%	112%	69.5%		88.4%	117%
O=C1CCCc2nc3sc4c(=O)n(-c5ccccc5Cl)nnc4c3cc21	95.2%	91.7%	90.4%	92.4%	95%	107%	97.6%		85.1%	98.2%
CCCCCCCCn1ccc2cc(NC(=O)Cn3cc(CN4CCOCC4)nn3)ccc21	100%	87.9%	100%	78.3%	108%	98.5%	83.9%		-31.6% (active)	35.8%
Cc1ccc(-c2cc(C(=O)N3N=C(c4ccc(N)cc4)CC3c3ccc(Cl)cc3)c3ccccc3n2)cc1 (centres undefined)	2.76% (active)	44.5%	48.8%	42.9%	24.5%	51.7%	24%		12.8%	25.2%
N#Cc1nc(-c2ccc(F)cc2)oc1S(=O)(=O)N1CCN(c2ccc(F)cc2)CC1	90.9%	113%	85%	81.2%	86%	77.5%	100%		4.6% (active)	1.8% (active)
Cc1ccc2[nH]c(=O)c3c(c2c1)OC(N)=C(C#N)C31C(=O)c2cccc3cccc1c23 (centres undefined)	110%	102%	97.8%	77.7%	123%	95.5%	90.9%		95.3%	88.1%
CCN(CC)c1ccc(/C=N/NC(=O)c2ccc(Nc3ccnc(C(F)(F)F)c3)cc2)c(O)c1	56.8%	11.2%	24.4%	4.15% (active)	43.5%	7.21% (active)	7.86% (active)		25.5%	103%
COc1ccc(/C=C/C(=O)c2ccc(Nc3nc(Nc4ccc(F)cc4)nc(Nc4ccc(Cl)cc4)n3)cc2)cc1	55.1%	86.2%	112%	75.6%	137%		86.5%	118%	8.9% (active)	22.3%
Cn1cc(-c2csc(-c3cn(C)c4ccc(Br)cc34)n2)c2cnccc21	47.7%	-79.1% (active)	-91.5% (active)	-89.9% (active)	-75.7% (active)		-82.2% (active)	68.7%	-38.1% (active)	-58.9% (active)
Nc1n[nH]c2ccc([C@@H]3Nc4cc5[nH]ncc5cc4[C@H]4C5CCC(C5)[C@@H]34)cc12 (some centres undefined)	65.2%	35.2%	36.4%	40.2%	62.4%		34.5%	-15.7% (active)	11.2%	22.5%
